Rows were chosen to be rich in hits. Some 3.6% of all compounds tested hit in one or more screens of this group.
Smad3 FoxH1 inh: blocks human Smad3 binding to FoxH1 peptide | AID 630 | P84022 | 88,000 compounds, 0.29% hits | TR-FRET Smad3/Dy647-FoxH1 peptide binding, europium anti-His | inhibition, % at 25 µM;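 active = compounds that reduce the energy-transfer binding signal between the protein and its labelled peptide by more than half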;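 note: 0% = Smad3 plus labelled peptide maximal FRET and 100% = peptide-only background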
Target sequence (P84022 whole entry, looked up): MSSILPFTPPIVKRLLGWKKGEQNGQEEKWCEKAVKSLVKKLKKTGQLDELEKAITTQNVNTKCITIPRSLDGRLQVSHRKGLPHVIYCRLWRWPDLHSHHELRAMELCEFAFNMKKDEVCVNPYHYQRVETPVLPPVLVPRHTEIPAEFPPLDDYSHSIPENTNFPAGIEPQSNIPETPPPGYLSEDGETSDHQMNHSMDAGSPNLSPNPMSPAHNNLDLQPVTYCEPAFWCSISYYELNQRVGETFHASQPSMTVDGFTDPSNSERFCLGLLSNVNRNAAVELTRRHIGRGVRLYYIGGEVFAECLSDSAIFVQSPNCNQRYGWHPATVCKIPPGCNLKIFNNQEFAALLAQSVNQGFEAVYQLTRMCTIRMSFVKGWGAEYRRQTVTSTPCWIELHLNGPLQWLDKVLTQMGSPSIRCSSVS
ERb SRC1 inh: ER-beta (human) coactivator binding inhibition | TR-FRET ER-beta LBD / SRC1-Cy5 peptide binding; receptor agonist-loaded with 1 µM estradiol | inhibition, % at 25.6 µM | AID 633 | 86,000 compounds, 1.3% hits;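 active = compounds whose percent inhibition of the receptor-coactivator binding signal exceeds about 50% in the single-dose screen, limit read from the data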;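 note: 0% = receptor plus peptide wells without compound and 100% = peptide-only wells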
ERa coact pot: enhances coactivator binding to human estrogen receptor alpha | TR-FRET ERalpha-LBD/SRC-Cy5 coactivator binding, 2 h; 100 = basal binding, no effect | AID 639 | P03372 | coactivator binding (% of control), % at 25.6 µM | 86,000 compounds, 1.3% hits; in the data active = activity above about 200%;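 note: binding measured in presence of low estradiol as agonist stimulus; 0% = peptide alone without receptor and 100% = receptor with peptide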
ERa coact inh: blocks coactivator binding to human estrogen receptor alpha; P03372; inhibition, % at 25.6 µM; 86,000 compounds, 1.7% hits; TR-FRET ER-alpha LBD / SRC-1 peptide, estradiol-bound; in the data active = inhibition above about 50%;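 note: 0% = receptor plus peptide control and 100% = peptide only without receptor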
Candida biofilm: kills Candida albicans biofilms | C. albicans biofilm + clotrimazole, Alamar Blue | inhibition, % at 6 µM | 85,000 compounds, 0.14% hits | AID 834;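 active = inhibition above 20%; inactive = inhibition below 20%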;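 note: preformed 24 hr biofilms exposed to compound for 48 hr; 0% = biofilm without compound and 100% = blank killed by clotrimazole plus chlorhexidine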
The depositor's hits bear a star; nt = no result shown; [ ] = remark or other dose.

SMILES	Smad3 FoxH1 inh	ERb SRC1 inh	ERa coact pot	ERa coact inh	Candida biofilm
COc1cc(C(=O)OCC(=O)NCc2ccco2)cc(OC)c1OC	-3	-5	82	-10	nt
NS(=O)(=O)c1ccc(CCNC2CC(=O)N(CCc3ccccc3)C2=O)cc1 (centres undefined)	7	66*	107	-2	nt
CCOC(=O)COc1ccc(C(=O)NC2CCCCC2)cc1	6	-4	102	8	6
CCOc1ccc2nc(NC(=O)CCC(=O)c3cccs3)sc2c1	4	51*	62	60*[fluorescence artefact?]	8
Cc1nnc(NC(=O)CSc2nc3c(c(=O)n2CCc2ccccc2)SC(C)C3)s1 (centres undefined)	-43	17	83	69*	8
CCOC(=O)C1=C(O)/C(=C/c2ccc(C)o2)SC1=NC(=O)c1ccccc1C	3	39	59	64*[fluorescence artefact?]	3
O=c1nc2n(c3c4c(sc13)CCC4)CCC2	-7	3	114	2	1
CC(C)(C)c1cc(-c2ccco2)c(C#N)c(SCC#N)n1	-2	18	117	20	6
N#C/C(=C(/O)C(=O)O)c1ccc(-c2cccc3ccccc23)cc1	2	nt	nt	nt	nt
Cc1ccc(-n2c(C)cc(C3N=C(N)Nc4nc5ccccc5n43)c2C)c(C)c1 (centres undefined)	11	26	53	53*[fluorescence artefact?]	9
Cc1ccccc1NCC(=O)N/N=C/C(Br)=C/c1ccccc1	5	5	101	-4	-4
CCCCc1ccc(NC(=O)OC)cc1	9	19	531*[fluorescence artefact?]	-11	-1
O=C(Nc1nc(-c2cccs2)cs1)c1cccc(S(=O)(=O)N2CCCCC2)c1	1	-9	233*	-11	4
N#Cc1c(-c2ccccc2)cc(-c2ccco2)c(C#N)c1N	-3	57*	98	80*	7
Cc1cccc(N=C2NC(=O)/C(=C3/C(=O)N(C)c4ccccc43)S2)c1C	10	37	26	61*	7
Cn1c(=S)c2[nH]c(SCCN3C(=O)c4ccccc4C3=O)nc2n(C)c1=O	-26	nt	nt	nt	nt
CCCn1nnc(NC(=O)c2ccccc2Cl)n1	8	-13	105	-5	8
COC(=O)C1C(=O)C2=C(CC1C)NC(C)=C(C(=O)OC1CCCCC1)C2c1ccc(N(C)C)cc1 (centres undefined)	5	12	223*	21	6
O=C(O)C1CCCCC1C(=O)NCCCc1ccccc1 (centres undefined)	17	3	268*	-2	5
O=C(COc1ccc2ccccc2c1)NCCNC(=O)COc1ccc2ccccc2c1	-20	-4	317*[fluorescence artefact?]	11	4
CC(=O)c1cc(C#N)c(SCCC(C)C)nc1C	5	-4	103	9	nt
CCC(Sc1nc2c(c(=O)n1CC)SC(C)C2)C(=O)OC (centres undefined)	-22	-9	110	7	9
Cc1ccc2nc(NC(=O)C(NS(=O)(=O)c3cccc4nsnc34)C(C)C)sc2c1 (centres undefined)	-2	0	102	6	17
O=C(Nc1nc2ccccc2s1)c1cc2c(s1)-c1ccccc1OC2	-26	46	177	71*	11
Cc1ccc(-n2c(C)cc(/C=c3/sc4nc5ccccc5n4c3=O)c2C)cc1	1	5	109	4	-2
SMILES	Smad3 FoxH1 inh	ERb SRC1 inh	ERa coact pot	ERa coact inh	Candida biofilm
CC1(C)Cc2c(sc3c4nnnn4c4nnnn4c23)CO1	11	6	43	80*	6
CCc1ccc(C(=O)Nc2ccc(S(=O)(=O)Nc3nc(C)cc(C)n3)cc2)o1	-15	24	93	-9	2
COc1ccc2nc(NC(=O)c3cccc(OCc4c(C)noc4C)c3)sc2c1	7	7	129	3	-3
Cc1ccc(S(=O)(=O)c2cc3c(=O)n4ccccc4nc3n(Cc3ccco3)c2=N)cc1C	-10	50*[fluorescence artefact?]	38	75*[fluorescence artefact?]	5
CO[C@@H]1/C=C\O[C@]2(C)Oc3c(C)c(O)c4c(O)c(c(CN5CCN(C)CC5)c(O)c4c3C2=O)NC(=O)C(C)=C/C=C\[C@@H](C)[C@@H](O)[C@H](C)[C@@H](O)[C@H](C)[C@H](OC(C)=O)[C@@H]1C	7	nt	nt	nt	nt
CCOc1ccc2nc(SCC(=O)N(C)C)[nH]c2c1	3	-2	123	3	5
CCOC(=O)Cn1c2ccc(OC)cc2c2nc3ccccc3nc21	8	29	279*	46	7
NC(=O)CSc1nnc(COc2ccccc2)n1C1CCCCC1	-2	1	123	-5	10
O=C/C(=C\Nc1ccccn1)c1nc2ccccc2o1	-4	9	115	14	7
CCN(CC)S(=O)(=O)c1ccc(N2CCN(S(=O)(=O)c3ccc4c(c3)OCCO4)CC2)nc1	-3	-28	113	-2	2
c1cnc(N2CCN(c3nc4ccccc4n4cnnc34)CC2)nc1	6	1	96	0	11
CCC(=O)Nc1cccc(NC(C)=O)c1	13	78*	27	84*[fluorescence artefact?]	1
Cc1cccc(NC(=O)C2CCN(S(=O)(=O)c3c(C)nn(C)c3C)CC2)n1	3	57*	114	2	1
O=C(Nc1ccccc1F)C1CCCN(S(=O)(=O)c2cccc3cccnc23)C1 (centres undefined)	-5	53*[fluorescence artefact?]	123	3	3
COc1ccccc1N1CCN(S(=O)(=O)Cc2ccccc2Cl)CC1	-2	-20	112	-29	2
CC(C)NS(=O)(=O)c1ccc(CCC(=O)Nc2ccc3c(c2)OCO3)cc1	-3	10	108	11	-1
COC(=O)c1ccc(-c2ccco2)n1Cc1nc(-c2ccc(OC)c(OC)c2)oc1C	0	67*[fluorescence artefact?]	98	70*[fluorescence artefact?]	-2
Cc1cccc(N2CCN(C(=O)CCCSc3nc4ccccc4[nH]3)CC2)c1C	-6	-9	85	0	-6
C=CCn1c(SCC(=O)NC2CCCCC2)nnc1C(C)NC(=O)c1cccs1 (centres undefined)	16	-5	129	83*	7
O=C(c1ccco1)[C@@H]1[C@@H]2C(=O)N(c3ccc(F)cc3)C(=O)[C@@H]2C2c3ccccc3C=CN21 (some centres undefined)	13	36	80	55*[fluorescence artefact?]	8
COc1ccc(CCNS(=O)(=O)c2ccc(S(=O)(=O)N3CCCC3)cc2)cc1OC	-9	88*[fluorescence artefact?]	108	7	5
O=C(CSc1oc(-c2ccc(F)cc2)nc1S(=O)(=O)c1ccc(F)cc1)NCC1CCCO1 (centres undefined)	-1	16	86	15	8
CCc1ccc2nc(NC(=O)CSCc3c(C)noc3C)sc2c1	-5	91*[fluorescence artefact?]	83	6	2
NC(=O)Cc1c[nH]c2cccc(O)c12	-13	93*[fluorescence artefact?]	54	73*[fluorescence artefact?]	-5
O=c1[nH]c2[nH]c(=S)[nH]c(=S)c2[nH]1	68*	nt	nt	nt	nt
S=c1nc[nH]c2c1ncn2Cc1ccco1	65*	nt	nt	nt	nt
O=C(NCc1ccccn1)C1CC(c2ccc(F)cc2)=NO1 (centres undefined)	10	-9	87	10	1
COc1ccc(-c2ccc(-c3noc(C4CCCCC4)n3)c(OC)n2)cc1	11	-9	134	-2	-3

High-throughput results from PubChem BioAssay.
